Results filed as inconclusive are left out. Activity calls are given as the source filed them.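 The calls were made as follows: active = every repeat run fits a falling-signal curve with half-maximal potency within ten times top tested dose; inconclusive = runs disagree, or flat moderate drop, or poor fit; inactive = every run inactive, including signal moving upward.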
Test: inhibition of ADP-Glo detection reagents, dose response, artefact control for CDK5 inhibitor project, biochemical, luminescence, cherry-picked samples, set 2 (AID 504546)
Conditions: ADP-Glo detection reagent counter screen, 5 uM ADP; series mostly up to 30 µM

SMILES	outcome
COc1cc(OC)cc(C(=O)NNC(=O)c2ccccn2)c1	inactive
Cc1ccc(C(=O)O/N=C(\N)c2ccccn2)cc1C	inactive
Cc1ccc2nc(Cl)c(C#N)cc2c1	inactive
COc1cc2c(ccc3cc(OC)c(OC)c(O)c32)cc1O	inactive
O=C(NNC(=O)c1cccs1)c1ccccc1	inactive
NC(=S)N/N=C/c1c(O)c(Br)cc2oc3c(c12)CCCC3	inactive
COc1cc(C(=O)N2CCN(c3ccccn3)CC2)cc(OC)c1OC	inactive
OCCCNc1nccc(-c2cc(Nc3cccc(Cl)c3)ncn2)n1	inactive
O=C(Nc1csc(Cc2c(Cl)cccc2Cl)n1)NN1CCOCC1	inactive
ON=C1c2ccccc2-c2ccc(O)cc21	inactive
Cc1nn(-c2ccccn2)c2c1C(=O)CC(C)(C)C2Br (stereo unspecified)	inactive
Oc1ccc(C=NNc2ccccn2)c(O)c1	inactive
COc1ccc(Nc2nc(N)c([N+](=O)[O-])c(N3CCCC3)n2)cc1	inactive
CC(=O)[C@H]1CC[C@H]2[C@@H]3CC=C4C[C@@H](OS(=O)(=O)O)CC[C@]4(C)[C@H]3CC[C@]12C	inactive
COc1ccc2nc3c(cc2c1)c(NC(=O)C1CCCO1)nn3CC(C)C (stereo unspecified)	inactive
Cc1cccc(Nc2nc(N)c([N+](=O)[O-])c(NCCO)n2)c1	inactive
COc1cc(OC)c(C(=O)N2CCN(c3ccccn3)CC2)cc1OC	inactive
CC(C)n1cnc2c(Nc3cccc(Cl)c3)nc(N(CCO)CCCO)nc21	inactive

SMILES	outcome
Clc1cncc(Cl)c1N/N=C/c1ccncc1	inactive
COc1cc(/C=N/Nc2ccc(C(F)(F)F)cn2)cc(OC)c1O	inactive
CNS(=O)(=O)c1ccc2c3c(cccc13)C(=O)N2	inactive
CC(C)n1cnc2c(NCc3ccc(S(N)(=O)=O)cc3)nc(NCc3ccc(S(N)(=O)=O)cc3)nc21	inactive
O=C(c1ccc(F)cc1)c1cnc(Nc2ccccc2)s1	inactive
CCc1ncc(/C=C2\C(=O)Nc3ccccc32)[nH]1	inactive
COc1ccc(Nc2nc(N)c(C(=O)c3ccc(F)cc3)s2)cc1	inactive
O=C(O)c1ccc(N/N=C/c2ccc(C(F)(F)F)cc2)cc1	inactive
CCc1cc(C(=O)c2ccc(OC)cc2)c(N)s1	inactive
O=c1c(O)cccc2cc(O)c(O)c(O)c12	inactive
Fc1ccccc1/C=N/Nc1ncnc2nc[nH]c12	inactive
Oc1[nH]c2ccccc2c1C1=NCCCCC1	inactive
O=C(O)c1ccc(/C=N/Nc2ncc(C(F)(F)F)cc2Cl)cc1	inactive
O=C1NCCCc2c1oc1ccc(O)cc21	inactive
COc1ccc(C(=O)c2sc(Nc3ccccc3)nc2N)cc1	inactive
CCC(C)Oc1cc(-c2ccnc(Nc3cccc(Cl)c3)n2)ccn1 (stereo unspecified)	inactive
O=[N+]([O-])c1ccc2c(c1)-c1ccccc1C2=NO	inactive
COc1cc(OC)cc(C(=O)N2CCN(c3ccccn3)CC2)c1	inactive

From PubChem BioAssay AID504546 (Broad Institute, 2011)
